From PubChem BioAssay (EPA / NIEHS)
Inconclusive results are not listed. Calls of active or inactive are those of the source. The calls were made as follows, unless noted: active = hit-call score of the fitted dose curve at least 0.9, where 1 is the maximum; inactive = score below 0.9.

Key:
[1] = ATG_TAL_CIS: Attagene CIS-FACTORIAL HepG2 Assay for human TAL Basal Promoter (AID 2282966); conditions: HepG2 Attagene cis-factorial TAL promoter reporter; actives raise or lower the signal;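 also: background control endpoint measuring basal TAL promoter reporter mRNA not a specific factor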
Outline: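 Fluorescence of labelled reporter cDNA fragments, resolved by capillary electrophoresis, gave the readout. Human HepG2 liver cells carried transiently transfected cis-element reporter units and were treated for 24 hours; activity was fitted bidirectionally against DMSO.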

[2] = ATG_TGFb_CIS: Attagene CIS-FACTORIAL HepG2 Assay for human Transforming Growth Factor (TGF) (AID 2282967); conditions: HepG2 Attagene CIS TGFb reporter, mRNA transcription; actives raise or lower the signal
Outline: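 After a 24-hour incubation with compound, transfected HepG2 cells were lysed for RNA; reporter cDNA was amplified, fluorescently end-labeled and separated by CE. DMSO served as baseline for bidirectional fits.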

[3] = ATG_VDRE_CIS: Attagene CIS-FACTORIAL HepG2 Assay for human Vitamin D Receptor Element (VDRE) (AID 2282968); conditions: HepG2 VDRE cis-reporter transcription, actives raise or lower the signal
Outline: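 In transiently transfected HepG2 liver cells, gain or loss of reporter mRNA after 24 h exposure is scored relative to DMSO, using fluorescence detection by capillary electrophoresis of RT-PCR products.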

[4] = target: X-box-binding protein 1 (Homo sapiens) (UniProt P17861); assay: ATG_Xbp1_CIS: Attagene CIS-FACTORIAL HepG2 Assay for human X-box Binding Protein 1 (XBP1) (AID 2282972); conditions: HepG2 XBP1 cis-element reporter, Attagene multiplex; actives raise or lower the signal
Outline: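 Fluorescence-labelled cDNA fragments from reporter transcripts, separated by capillary electrophoresis, give the signal. Source: HepG2 cells transfected with promoter-driven reporter units, harvested 24 h post-dose. DMSO served as reference for bidirectional curve fitting.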

[5] = target: Glucocorticoid receptor (Homo sapiens) (UniProt P04150); assay: ATG_GR_TRANS: Attagene TRANS-FACTORIAL HepG2 Assay for human Glucocorticoid Receptor (GR) (AID 2282978; active = hit-call score of the fitted dose curve at least 0.9, where 1 is the maximum;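 also: activators score as hits since higher reporter transcript over DMSO is fitted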); conditions: HepG2 Attagene TRANS GR reporter, mRNA transcription
Outline: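 HepG2 transient transfection, multiple reporter units, GAL4-UAS under NR-GAL4 chimera control. 24 h treatment. Reporter mRNA by RT-PCR/CE fluorescence, DMSO as negative control.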

[6] = target: Hepatocyte nuclear factor 4-alpha (Homo sapiens) (UniProt P41235); assay: ATG_HNF4a_TRANS: Attagene TRANS-FACTORIAL HepG2 Assay for human Hepatocyte Nuclear Factor 4 alpha (HNF4a) (AID 2282982; active = hit-call score of the fitted dose curve at least 0.9, where 1 is the maximum); conditions: HepG2 HNF4a transactivation reporter, mRNA readout
Outline: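 Transfected HepG2 reporter cells are dosed for 24 h; reporter RNA is reverse-transcribed, amplified, fluorescently labelled and HpaI-digested before CE sizing. Positive-direction fit against DMSO.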

[7] = ATG_M_06_TRANS: Attagene TRANS-FACTORIAL HepG2 Assay for M06 Transcription Factor (Internal Marker) (AID 2282983; active = hit-call score of the fitted dose curve at least 0.9, where 1 is the maximum;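 also: reporter transcript level by RT-PCR then capillary electrophoresis fluorescence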); conditions: HepG2 Attagene TRANS M06 internal marker reporter
Outline: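 Transfect HepG2 with MRTUs → dose compounds 24 h → isolate RNA, oligo(dT) RT → PCR with reporter primers → 6-FAM primer extension → HpaI digest → CE fragment analysis. Positive direction vs DMSO.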

[8] = target: Nuclear receptor subfamily 4 group A member 2 (Homo sapiens) (UniProt P43354); assay: ATG_NURR1_TRANS: Attagene TRANS-FACTORIAL HepG2 Assay for human Nuclear Receptor Related Protein 1 (NURR1) (AID 2282985; active = hit-call score of the fitted dose curve at least 0.9, where 1 is the maximum); conditions: HepG2 Attagene TRANS reporter, mRNA readout
Outline: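 Cells: HepG2, transiently transfected. Exposure: 24 h. Detection: fluorescence of labelled RT-PCR products separated by capillary electrophoresis; upward fit versus DMSO.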

[9] = target: Transcriptional activator Myb (Homo sapiens) (UniProt P10242); assay: ATG_Myb_CIS: Attagene CIS-FACTORIAL HepG2 Assay for human Myeloblastosis (Myb) Proto-Oncogene Transcription Factor (AID 2282986); conditions: HepG2 Attagene CIS-FACTORIAL Myb reporter transcription; actives raise or lower the signal
Outline: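 Multiplexed cis-reporter system in HepG2: transient transfection, 24 h treatment, mRNA readout by RT-PCR and capillary electrophoresis. Both increases and decreases are scored versus DMSO negative control.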

[10] = target: Nuclear respiratory factor 1 (Homo sapiens) (UniProt Q16656); assay: ATG_NRF1_CIS: Attagene CIS-FACTORIAL HepG2 Assay for human Nuclear Respiratory Factor 1 (NRF1) Orphan Gene (AID 2282987); conditions: HepG2 NRF1 cis-element reporter, Attagene multiplex; actives raise or lower the signal
Outline: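 Endogenous factor activity was captured via cis-element-driven reporter transcripts in HepG2 cells. Following 24 h chemical treatment, transcripts were quantified by RT-PCR and capillary electrophoresis.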

[11] = ATG_NFI_CIS: Attagene CIS-FACTORIAL HepG2 Assay for human Nuclear Factor I (NFI) (AID 2282989); conditions: HepG2 cis-regulatory reporter, NFI response element transcription; actives raise or lower the signal
Outline: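 Reporter transcription driven by endogenous transcription factors in HepG2 cells; 24 h treatment. Quantitation by labelled RT-PCR fragments on capillary electrophoresis, gain- or loss-of-signal relative to DMSO.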

[12] = target: Nuclear receptor subfamily 1 group I member 3 (Homo sapiens) (UniProt Q14994); assay: ATG_CAR_TRANS: Attagene TRANS-FACTORIAL HepG2 Assay for human Constitutive Androstane Receptor (CAR) (AID 2282969; active = hit-call score of the fitted dose curve at least 0.9, where 1 is the maximum;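 also: activators raise reporter mRNA above DMSO so AC50 marks induction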); conditions: HepG2 Attagene TRANS-FACTORIAL CAR reporter
Outline: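 Readout is reporter mRNA induction, quantified by fluorescent primer extension and capillary electrophoresis after RT-PCR. Cells were HepG2 transiently carrying chimeric NR-Gal4 constructs with GAL4-UAS reporters, treated for 24 h; activity scored upward from DMSO.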

[13] = target: Estrogen receptor (Homo sapiens) (UniProt P03372); assay: ATG_ERa_TRANS: Attagene TRANS-FACTORIAL HepG2 Assay for human Estrogen Receptor alpha (ERa) (AID 2282970; active = hit-call score of the fitted dose curve at least 0.9, where 1 is the maximum); conditions: HepG2 Attagene TRANS ERa GAL4 reporter, mRNA
Outline: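 Human liver HepG2, transient transfection of multiple GAL4-UAS reporter units; TRANS format (exogenous NR-Gal4 chimera). 24 h dosing. Readout: reporter mRNA, RT-PCR, 6-FAM primer extension, HpaI digest, capillary electrophoresis. Positive direction vs DMSO.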

[14] = ATG_GAL4_TRANS: Attagene TRANS-FACTORIAL HepG2 Assay for GAL4 (Internal Marker) (AID 2282976; active = hit-call score of the fitted dose curve at least 0.9, where 1 is the maximum); conditions: HepG2 Attagene TRANS GAL4 internal marker reporter
Outline: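 First, HepG2 cells were transfected with reporter units under GAL4-UAS control. Next, they were treated with chemical for 24 h. Finally, RNA was reverse-transcribed, PCR-amplified, FAM-labelled and resolved by capillary electrophoresis, with induction scored against DMSO.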

[15] = ATG_M_19_TRANS: Attagene TRANS-FACTORIAL HepG2 Assay for M19 Transcription Factor (Internal Marker) (AID 2282974; active = hit-call score of the fitted dose curve at least 0.9, where 1 is the maximum); conditions: HepG2 Attagene TRANS-FACTORIAL M19 internal marker reporter
Outline: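 Gain-of-signal in reporter mRNA, relative to DMSO, was scored from capillary electrophoresis fluorescence. HepG2 cells carried transiently transfected multiple reporter transcription units and were incubated with test chemicals for 24 h.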

[16] = target: Bile acid receptor (Homo sapiens) (UniProt Q96RI1); assay: ATG_FXR_TRANS: Attagene TRANS-FACTORIAL HepG2 Assay for Farnesoid X Receptor (FXR) (AID 2282979; active = hit-call score of the fitted dose curve at least 0.9, where 1 is the maximum;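 also: hits raise reporter mRNA above DMSO so AC50 marks FXR activation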); conditions: HepG2 Attagene TRANS FXR-GAL4 reporter transcription
Outline: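 Transient transfection of HepG2 with multiplexed GAL4-UAS reporter units; exogenous FXR-GAL4 chimera. Dose 24 h → TriZol RNA → oligo(dT) RT → PCR, 6-FAM primer extension, HpaI cut → CE. Gain vs DMSO.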

[17] = ATG_M_32_TRANS: Attagene TRANS-FACTORIAL HepG2 Assay for M32 Transcription Factor (Internal Marker) (AID 2282984; active = hit-call score of the fitted dose curve at least 0.9, where 1 is the maximum;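 also: transcript level of a background control reporter unit measured by RT-PCR and capillary electrophoresis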); conditions: HepG2 Attagene TRANS M32 internal marker reporter
Outline: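 Using transiently transfected HepG2 cells exposed to test chemicals for 24 h, reporter transcripts are converted to labelled cDNA fragments and quantified by capillary electrophoresis. DMSO defines the activity baseline.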

[18] = target: Oxysterols receptor LXR-alpha (Homo sapiens) (UniProt Q13133); assay: ATG_LXRa_TRANS: Attagene TRANS-FACTORIAL HepG2 Assay for human Liver X Receptor alpha (LXRa) (AID 2282980; active = hit-call score of the fitted dose curve at least 0.9, where 1 is the maximum); conditions: HepG2 Attagene TRANS reporter, LXRa transactivation
Outline: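 Transfect HepG2 with GAL4-UAS multiplex reporter constructs (TRANS format, chimeric receptor-GAL4); treat 24 h; extract RNA, reverse-transcribe, PCR-amplify, FAM-label, HpaI-digest; resolve fragments by capillary electrophoresis. Upward response vs DMSO.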

Measured: outcome

Nuclear receptor subfamily 4 group A member 2 (Homo sapiens), sequence (P43354 whole entry, looked up): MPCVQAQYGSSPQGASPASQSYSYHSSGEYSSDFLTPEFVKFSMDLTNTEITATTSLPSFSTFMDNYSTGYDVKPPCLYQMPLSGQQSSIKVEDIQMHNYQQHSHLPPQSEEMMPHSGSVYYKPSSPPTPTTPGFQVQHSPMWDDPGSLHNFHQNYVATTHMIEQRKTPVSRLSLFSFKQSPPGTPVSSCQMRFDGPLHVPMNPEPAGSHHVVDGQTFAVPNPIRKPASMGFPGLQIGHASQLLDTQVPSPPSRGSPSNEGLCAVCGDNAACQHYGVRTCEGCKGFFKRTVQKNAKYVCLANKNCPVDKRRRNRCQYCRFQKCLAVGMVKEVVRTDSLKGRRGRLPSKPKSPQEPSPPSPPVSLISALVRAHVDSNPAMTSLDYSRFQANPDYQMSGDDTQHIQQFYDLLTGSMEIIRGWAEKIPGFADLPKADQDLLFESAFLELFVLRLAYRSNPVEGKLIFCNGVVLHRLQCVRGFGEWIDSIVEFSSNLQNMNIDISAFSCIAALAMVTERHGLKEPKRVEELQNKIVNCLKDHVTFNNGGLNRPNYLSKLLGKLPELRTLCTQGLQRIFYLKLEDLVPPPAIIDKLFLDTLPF
Glucocorticoid receptor (Homo sapiens), sequence (P04150 whole entry, looked up, the tested form may be a part): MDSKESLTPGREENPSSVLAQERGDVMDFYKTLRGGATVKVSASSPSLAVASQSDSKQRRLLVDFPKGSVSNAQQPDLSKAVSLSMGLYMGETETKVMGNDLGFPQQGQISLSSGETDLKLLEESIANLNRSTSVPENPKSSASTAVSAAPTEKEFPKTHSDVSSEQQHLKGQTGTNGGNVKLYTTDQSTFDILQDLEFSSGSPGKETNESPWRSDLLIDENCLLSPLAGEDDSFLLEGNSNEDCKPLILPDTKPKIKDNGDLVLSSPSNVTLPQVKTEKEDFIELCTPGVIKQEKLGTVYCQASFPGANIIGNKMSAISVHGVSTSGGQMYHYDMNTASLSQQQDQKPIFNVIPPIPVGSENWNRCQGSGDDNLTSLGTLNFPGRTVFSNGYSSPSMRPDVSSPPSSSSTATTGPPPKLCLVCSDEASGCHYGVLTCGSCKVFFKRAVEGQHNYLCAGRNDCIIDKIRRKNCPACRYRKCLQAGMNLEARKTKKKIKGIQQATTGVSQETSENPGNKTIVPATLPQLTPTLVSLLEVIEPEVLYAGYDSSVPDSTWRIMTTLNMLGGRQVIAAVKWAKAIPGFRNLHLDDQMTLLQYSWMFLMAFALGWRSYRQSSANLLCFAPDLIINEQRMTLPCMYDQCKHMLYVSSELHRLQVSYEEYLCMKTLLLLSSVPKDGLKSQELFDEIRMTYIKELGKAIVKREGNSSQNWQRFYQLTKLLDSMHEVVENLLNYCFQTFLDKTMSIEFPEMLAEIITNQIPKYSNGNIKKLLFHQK
Transcriptional activator Myb (Homo sapiens), sequence (P10242 whole entry, looked up): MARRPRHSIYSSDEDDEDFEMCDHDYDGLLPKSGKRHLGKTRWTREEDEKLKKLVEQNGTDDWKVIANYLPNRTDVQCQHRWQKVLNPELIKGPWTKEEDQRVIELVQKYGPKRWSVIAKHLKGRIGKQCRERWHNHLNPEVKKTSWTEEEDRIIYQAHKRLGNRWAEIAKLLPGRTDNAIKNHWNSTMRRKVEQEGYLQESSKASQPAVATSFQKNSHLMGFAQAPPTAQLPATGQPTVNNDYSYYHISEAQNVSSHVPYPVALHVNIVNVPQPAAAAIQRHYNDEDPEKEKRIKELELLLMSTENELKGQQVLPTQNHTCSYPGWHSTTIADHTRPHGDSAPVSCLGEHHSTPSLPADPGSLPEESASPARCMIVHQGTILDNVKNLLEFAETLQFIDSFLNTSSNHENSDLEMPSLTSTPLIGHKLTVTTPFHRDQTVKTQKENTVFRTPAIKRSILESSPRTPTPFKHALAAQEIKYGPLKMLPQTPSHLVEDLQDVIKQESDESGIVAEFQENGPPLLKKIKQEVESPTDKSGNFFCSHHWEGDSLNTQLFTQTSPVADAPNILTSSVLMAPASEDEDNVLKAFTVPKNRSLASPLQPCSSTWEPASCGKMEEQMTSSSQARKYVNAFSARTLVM
Nuclear respiratory factor 1 (Homo sapiens), sequence (Q16656 whole entry, looked up): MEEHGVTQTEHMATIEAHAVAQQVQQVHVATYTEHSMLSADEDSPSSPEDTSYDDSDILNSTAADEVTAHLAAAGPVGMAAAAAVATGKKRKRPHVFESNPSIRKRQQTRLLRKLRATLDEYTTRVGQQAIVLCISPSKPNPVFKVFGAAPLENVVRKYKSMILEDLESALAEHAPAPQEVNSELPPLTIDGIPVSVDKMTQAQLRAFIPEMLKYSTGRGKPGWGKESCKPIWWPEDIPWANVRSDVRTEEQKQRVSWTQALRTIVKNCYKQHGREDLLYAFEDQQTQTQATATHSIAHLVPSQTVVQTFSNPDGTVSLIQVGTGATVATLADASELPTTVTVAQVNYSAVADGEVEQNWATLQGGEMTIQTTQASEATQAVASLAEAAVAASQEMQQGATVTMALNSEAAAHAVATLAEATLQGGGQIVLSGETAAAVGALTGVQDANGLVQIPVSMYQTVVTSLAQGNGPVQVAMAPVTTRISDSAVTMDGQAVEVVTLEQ
X-box-binding protein 1 (Homo sapiens), sequence (P17861 whole entry, looked up, the tested form may be a part): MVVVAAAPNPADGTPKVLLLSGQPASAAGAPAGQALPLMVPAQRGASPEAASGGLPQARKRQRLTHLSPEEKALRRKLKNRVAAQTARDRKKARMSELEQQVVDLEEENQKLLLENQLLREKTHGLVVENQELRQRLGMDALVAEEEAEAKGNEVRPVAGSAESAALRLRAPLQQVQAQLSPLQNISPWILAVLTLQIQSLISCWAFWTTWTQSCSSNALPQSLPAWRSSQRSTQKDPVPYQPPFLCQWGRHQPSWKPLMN
Bile acid receptor (Homo sapiens), sequence (Q96RI1 whole entry, looked up, the tested form may be a part): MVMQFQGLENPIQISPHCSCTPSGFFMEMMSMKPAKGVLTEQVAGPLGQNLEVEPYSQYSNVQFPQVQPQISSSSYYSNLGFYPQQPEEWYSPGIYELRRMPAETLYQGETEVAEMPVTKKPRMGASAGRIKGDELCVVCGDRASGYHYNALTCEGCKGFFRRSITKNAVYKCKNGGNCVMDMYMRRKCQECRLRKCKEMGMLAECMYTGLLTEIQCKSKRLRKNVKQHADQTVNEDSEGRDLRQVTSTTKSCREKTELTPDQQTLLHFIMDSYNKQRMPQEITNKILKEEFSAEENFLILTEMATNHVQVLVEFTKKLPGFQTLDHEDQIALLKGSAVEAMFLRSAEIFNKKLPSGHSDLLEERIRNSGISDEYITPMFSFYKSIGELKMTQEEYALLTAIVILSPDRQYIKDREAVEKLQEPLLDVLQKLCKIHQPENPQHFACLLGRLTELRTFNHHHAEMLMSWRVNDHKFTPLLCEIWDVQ
Hepatocyte nuclear factor 4-alpha (Homo sapiens), sequence (P41235 whole entry, looked up): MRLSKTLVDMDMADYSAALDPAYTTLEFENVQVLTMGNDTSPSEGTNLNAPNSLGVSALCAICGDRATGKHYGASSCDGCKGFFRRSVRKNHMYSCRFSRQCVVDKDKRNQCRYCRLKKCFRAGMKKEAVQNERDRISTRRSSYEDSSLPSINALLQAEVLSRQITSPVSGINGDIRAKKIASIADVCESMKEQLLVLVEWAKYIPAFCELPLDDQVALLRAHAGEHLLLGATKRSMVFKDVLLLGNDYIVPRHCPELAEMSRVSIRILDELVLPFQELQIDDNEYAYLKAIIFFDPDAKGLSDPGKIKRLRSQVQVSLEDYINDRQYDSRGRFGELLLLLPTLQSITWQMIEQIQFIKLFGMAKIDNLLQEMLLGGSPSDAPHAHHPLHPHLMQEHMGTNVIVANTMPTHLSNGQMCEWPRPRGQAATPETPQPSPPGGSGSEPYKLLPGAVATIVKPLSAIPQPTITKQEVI
Estrogen receptor (Homo sapiens), sequence (P03372 whole entry, looked up, the tested form may be a part): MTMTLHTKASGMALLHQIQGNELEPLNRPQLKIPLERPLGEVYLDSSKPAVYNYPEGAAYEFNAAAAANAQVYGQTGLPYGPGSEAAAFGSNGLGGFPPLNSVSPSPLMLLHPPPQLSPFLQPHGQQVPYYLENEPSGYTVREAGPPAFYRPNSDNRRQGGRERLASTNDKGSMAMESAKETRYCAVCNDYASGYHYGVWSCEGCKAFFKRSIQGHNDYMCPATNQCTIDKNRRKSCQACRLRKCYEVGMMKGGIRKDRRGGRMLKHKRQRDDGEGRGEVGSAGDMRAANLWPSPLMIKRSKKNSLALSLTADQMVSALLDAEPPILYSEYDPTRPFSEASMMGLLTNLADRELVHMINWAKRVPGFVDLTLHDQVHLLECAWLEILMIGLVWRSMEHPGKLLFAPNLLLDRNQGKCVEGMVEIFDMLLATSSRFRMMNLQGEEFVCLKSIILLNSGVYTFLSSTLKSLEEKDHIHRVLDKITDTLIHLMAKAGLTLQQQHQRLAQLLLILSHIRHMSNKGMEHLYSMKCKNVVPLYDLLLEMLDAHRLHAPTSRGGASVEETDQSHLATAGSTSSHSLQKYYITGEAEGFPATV
Nuclear receptor subfamily 1 group I member 3 (Homo sapiens), sequence (Q14994 whole entry, looked up, the tested form may be a part): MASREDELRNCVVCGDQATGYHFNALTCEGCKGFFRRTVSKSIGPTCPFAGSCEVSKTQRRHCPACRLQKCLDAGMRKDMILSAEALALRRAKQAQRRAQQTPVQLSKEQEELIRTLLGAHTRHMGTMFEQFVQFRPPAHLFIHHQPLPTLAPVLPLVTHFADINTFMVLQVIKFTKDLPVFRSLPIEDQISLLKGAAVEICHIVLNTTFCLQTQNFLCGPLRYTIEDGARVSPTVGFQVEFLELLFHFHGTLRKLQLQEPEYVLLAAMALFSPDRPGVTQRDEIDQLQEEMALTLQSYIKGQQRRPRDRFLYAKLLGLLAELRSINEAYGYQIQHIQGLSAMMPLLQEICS

NC(=O)NN=Cc1ccc([N+](=O)[O-])o1
not listed: [12] | [13] | [14] | [15] | [16] | [17] | [18]
inactive: all other assays above

CCc1cccc(CC)c1N
not listed: [3] | [15] | [16] | [17] | [18]
inactive: all other assays above

O=C(O)c1cccc(C(=O)O)c1
not listed: [3] | [7] | [8] | [12] | [13] | [18]
inactive: all other assays above

c1ccc2ncccc2c1
not listed: [3] | [5] | [12] | [14] | [15] | [16]
inactive: all other assays above

OC[C@H]1O[C@@H]2O[C@H]3[C@H](O)[C@@H](O)[C@@H](O[C@H]4[C@H](O)[C@@H](O)[C@@H](O[C@H]5[C@H](O)[C@@H](O)[C@@H](O[C@H]6[C@H](O)[C@@H](O)[C@@H](O[C@H]7[C@H](O)[C@@H](O)[C@@H](O[C@H]1[C@H](O)[C@H]2O)O[C@@H]7CO)O[C@@H]6CO)O[C@@H]5CO)O[C@@H]4CO)O[C@@H]3CO
inactive: [1] | [2] | [3] | [4] | [7] | [8] | [9] | [10] | [11]

COCc1nnc(-c2ccc[n+]([O-])c2)n1-c1c(Cl)c(Cl)cc2[nH]c(=O)c(=O)[nH]c12
not listed: [5] | [8] | [12] | [13] | [15] | [17] | [18]
inactive: all other assays above

CCCCOC(=O)c1ccccc1
inactive: [1] | [2] | [3] | [4] | [7] | [8] | [9] | [10] | [11]

OC[C@H]1O[C@@](CO)(O[C@H]2O[C@H](CO)[C@@H](O)[C@H](O)[C@H]2O)[C@@H](O)[C@@H]1O
inactive: [1] | [2] | [4] | [16] | [7] | [17] | [8] | [9] | [10] | [11]
